Source: PubChem BioAssay (NCI)
Compounds without any hit were thinned out: in the full panel of roughly 83,000, 20% have a hit.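 Single-dose data. Exposure time 48 hours. Values below 10 considered active.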 A number with no mark means an inactive call. The source made the active and inactive calls.

System: 786-0 renal
Test: NCI-60 one-dose screen, 48 h (100 = growth as untreated, 0 = no growth, -100 = all killed)
Conditions: 10 µM

| Structure (SMILES) | growth |
| --- | --- |
| O=C(/C=C/c1ccc(Cl)cc1)c1nc2ccccc2n1Cc1ccc(F)cc1 | 5.13% (active) |
| CC1=C(CCC=O)C2=C(C)C3(CC3)[C@@](C)(O)C(=O)C2=C1 | -48.9% (active) |
| O=C(NC([Se])=NC1CCCCC1)c1ccc2c(c1)OCO2 | 44.1% |
| C[C@H]1[C@H](OC(=O)CCC(=O)N(CCCc2cn(-c3ccc(C#N)cc3)nn2)CCNc2ccnc3cc(Cl)ccc23)O[C@@H]2OC3(C)CC[C@H]4[C@H](C)CC[C@@H]1[C@@]24OO3 | 50.7% |
| C[C@H]1[C@@H](Oc2ccc(-c3cn(-c4ccnc5cc(Cl)ccc45)nn3)cc2)O[C@@H]2OC3(C)CC[C@H]4[C@H](C)CC[C@@H]1[C@@]24OO3 | 35.1% |
| COc1ccc(/C=C/C(=O)c2nc3ccccc3n2Cc2ccc(Br)cc2)cc1 | 64.7% |
| COC(=O)CCn1c(-c2ccc(-n3cc(-c4ccc(O[C@H]5O[C@@H]6OC7(C)CC[C@H]8[C@H](C)CC[C@@H]([C@H]5C)[C@@]68OO7)cc4)nn3)cc2)nc2ccccc21 | 32.3% |
| C[C@H]1[C@H](OC(=O)CCC(=O)N(CCCc2cn(-c3ccc([N+](=O)[O-])cc3)nn2)CCNc2ccnc3cc(Cl)ccc23)O[C@@H]2OC3(C)CC[C@H]4[C@H](C)CC[C@@H]1[C@@]24OO3 | 47.1% |

System: COLO 205 colon
Test: as above
Conditions: 10 µM

| Structure (SMILES) | growth |
| --- | --- |
| O=C(/C=C/c1ccco1)c1nc2ccccc2n1Cc1ccc(Br)cc1 | 69.7% |
| O=C(/C=C/c1ccco1)c1nc2ccccc2n1Cc1ccc(F)cc1 | 81.9% |
| COc1cc2cc(C(=O)N3C[C@@H](CCl)c4c3cc(OC(=O)N3CCN(C)[C@@H]5CSSC[C@@H]53)c3ccccc43)[nH]c2c(OC)c1OC | -55.6% (active) |
| C#CC[Se]C(=O)c1ccc2n[se]nc2c1 | 58.6% |
| O=C(/C=C/c1ccc(Cl)cc1Cl)c1nc2ccccc2n1Cc1ccc(F)cc1 | 83.6% |
| O=C(/C=C/c1ccc(Cl)cc1)c1nc2ccccc2n1Cc1ccc(Br)cc1 | 93.6% |
| CCOP(=O)(OCC)C(NC(C)=O)C(=O)SCCN (stereo unspecified) | 128% |
| COc1cc2cc(C(=O)N3C[C@@H](CCl)c4c3cc(OC(=O)N3CCN(C)[C@@H]5CSSC[C@H]53)c3ccccc43)[nH]c2c(OC)c1OC | -59.2% (active) |
| COc1ccc2cc([C@H](C)C(=O)[Se]CCC#N)ccc2c1 | -71% (active) |
| CC12OOC(C)(OO1)C2CCC(=O)OCCNc1ccnc2cc(Cl)ccc12 (stereo unspecified) | -54.4% (active) |
| CC(C)N=C([Se])NC(=O)c1cccs1 | 84.7% |
| Cc1ccc2[nH]c(=S)n(-c3ccc(F)cc3)c(=O)c2c1 | 134% |
| CCOC(=O)C1=C(Nc2ccccc2)C(=O)OC12C(=O)Nc1ccccc12 (stereo unspecified) | 119% |
| CC12CCC3(CCC(=O)NCCCNc4ccnc5cc(Cl)ccc45)[C@@](C)(OO[C@]3(C)O1)O2 | 36.7% |
| CC[C@]12C=CCN3CC[C@@]4(c5ccc(OC)cc5N(C)[C@H]4[C@@](O)(C(=O)OC)[C@@H]1OC(=O)CCCC[P+](C1CCCCC1)(C1CCCCC1)C1CCCCC1)[C@@H]32 | -76.6% (active) |
| CC(=O)Oc1ccccc1C(=O)[Se]C(=NC(C)C)NC(C)C | -69% (active) |
| COCCOCCOCCOc1ccc(-n2cc(CCCN(CCNc3ccnc4cc(Cl)ccc34)C(=O)CCC(=O)O[C@@H]3O[C@@H]4OC5(C)CC[C@H]6[C@H](C)CC[C@@H]([C@H]3C)[C@@]46OO5)nn2)cc1 | 11.8% |
| C[C@H]1[C@@H](CC(=O)N[C@@H](Cc2coc3ccccc23)B(O)O)O[C@@H]2OC3(C)CC[C@H]4[C@H](C)CC[C@@H]1[C@@]24OO3 | -49.2% (active) |
| COP(=O)(CC(F)(F)C(F)(F)F)OC | -59.3% (active) |
| CC12OOC(C)(OO1)C2CCC(=O)NCCNc1ccnc2cc(Cl)ccc12 (stereo unspecified) | 73% |
| CC[C@]12C=CCN3CC[C@@]4(c5ccc(OC)cc5N(C)[C@H]4[C@@](O)(C(=O)OC)[C@@H]1OC(=O)CCC[P+](c1ccc(C)cc1)(c1ccc(C)cc1)c1ccc(C)cc1)[C@@H]32 | -50.2% (active) |
| CC(C)N=C([Se])NC(=O)c1ccccc1 | -11.7% (active) |
| CC[C@]12C=CCN3CC[C@@]4(c5ccc(OC)cc5N(C)[C@H]4[C@@](O)(C(=O)OC)[C@@H]1OC(=O)CCC[P+](C1CCCCC1)(C1CCCCC1)C1CCCCC1)[C@@H]32 | -63.6% (active) |
